Experimental data reported in PubChem BioAssay AID2216 (Broad Institute, 2009).
The whole screen tested about 300,000 compounds, of which about 3,300 (1.1%) were called active. Not shown: some 6% with an inconclusive outcome. Many of the other results were omitted from the sample, so actives are more common in it than they were. Values without a mark were called inactive.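 How the source made its calls: active means more than half of the replicate wells show a fall in the fluorescence ratio signal beyond about 16% (limit read from the data, passing the limit was not always enough); inconclusive means exactly half of the replicate wells pass the set limit; inactive means fewer than half of replicates pass the limit.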

System: Ran GTPase (GTP-bound) - importin-beta complex
Assay: disruptors of Ran-importin-beta complex formation – biochemical, FRET, CFP-Ran, YFP-importin-beta, homogeneous, primary screen (AID 2216);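 further: 0% = DMSO wells and 100% = Ran loaded with GDP instead of GTP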
Details: cell-free CFP-Ran/YFP-importin-beta FRET ratio; active compounds read high; concentration not given here

Structure (SMILES) | inhibition
CCOC(=O)C(O)(c1ccc(NC(=O)c2ccco2)c(OC)c1)C(F)(F)F (stereo not given) | -1.67%
C/C(=N/O)c1ccc2ccc3ccccc3c2c1 | 4.2%
COc1cc(Cn2c(N)c(C(=O)NCc3ccco3)c3nc4ccccc4nc32)cc(OC)c1OC | 54% (active)
COC(=O)C1=C(c2ccccc2)C[C@@H]2CC[C@H]1N2C(=O)NCc1ccco1 | 1.27%
CC[C@H]1CC2CN3CCc4c([nH]c5ccccc45)C(C(=O)OC)(C2)C13 (stereo not given in full) | -1.66%
